Inconclusive results are not listed. Where a call stands in place of a potency, no number is given. Active and inactive are the calls of the source. The call rests on the fitted dose curve.

The test concerns the target cAMP-dependent protein kinase catalytic subunit alpha (Homo sapiens) (UniProt P17612). Put plainly: Protein Kinase A (PKA-HiBiT) enzymatic inhibition screen - Functional assay. Conditions: luminescence; series mostly up to 57.5 µM. An excerpt: National Center for Advancing Translational Sciences (NCATS),
National Institute of Health (NIH), Maryland
Discovery and optimization of novel protein-binding ligands underlies many of the methods and applications of biology, drug discovery, clinical diagnostics, and environmental toxicology. Assays for detecting the interaction of, for example, a molecule with a macromolecular target also referred to here as the target of interest (TOI) is dependent on a compatible output technology. Depending on the nature and knowledge surrounding the TOI, whether a receptor, enzyme, regulatory subunit or scaffold, or a sequence-defined nucleic acid folded into a complex tertiary structure, assay strategies can vary widely.
Here we exploit ligand-biased changes in the structural dynamics of the target protein to control reporter alpha complementation allowing a non-competitive, non-functional, non-separation measure of ligand-target interaction.
Using a chemical library of >1,200 compounds enriched for scaffolds known to be associated with the inhibition of firefly luciferase (FLuc) activity (PubChem AIDs 2309) we first illustrate and compare the Structural Dynamics Response (SDR) assay vs. the standard functional FLuc enzyme assay (2). Secondly, we show the specificity and sensitivity of the SDR for the Abelson tyrosine kinase (ABL1) compared to the serine/threonine protein kinase A, using an enriched chemical library of 128 compounds selected, in part, for activity annotated with ABL1 kinase activity using the Pharos database (3).
(1) A. S. Dixon et al., NanoLuc Complementation Reporter Optimized for Accurate Measurement of Protein Interactions in Cells. ACS Chem Biol 11, 400-408 (2016).
Chemistry & Biology, 19, 1060 - 1072 (2012).
(3) K. J. Kelleher et al., Pharos 2023: an integrated resource for the understudied human proteome. Nucleic Acids Res 51, D1405-D1416 (2023).
PROTOCOL TABLE (as described by Inglese J, Shamu CE and Guy RK. 2007)
SEQUENCE No. (e.g., 1, 2, 3, etc.); […] (e.g., C. elegans, Compounds, Incubation, Read, etc.); VALUE and DESCRIPTION.
1. Reagent. Dispense 4 uL PKA-N-HiBiT enzyme per well at a final enzyme concentration of 10 nM in buffer with 87.5 uM ATP (functional assay) into columns 2-48 of four replicate Greiner 1536-well white,solid bottom high base, medium plates per assay. Dispense respective buffer without enzyme at 4 uL/well in column 1 of assay plates using BioRaptr 2.
2. Compounds. Library compounds added at 23 nL/well by pin transfer. DMSO neutral control and H-89 positive control added at 25 nL/well, transfer by Mosquito dispenser.
3. Incubation. Incubate enzyme and compounds at room temperature for 30 min, protect from light.
4. Reagent. (Functional assay) Transfer 25 nL of kemptide peptide substrate to each well of four replicate kinase assay plates with Mosquito dispenser.
5. Incubation. (Functional assay) Kinase Enzyme incubated with peptide substrate for 3 h at room temperature, protected from light.
6. Reagent. (Functional assay) Add 4 uL/well of Kinase-Glo Plus reagent (Promega) to kinase activity assay plates.
7. Detector. (Functional assay) Luminescence measured using CCD-based camera (ViewLux) with settings as follows: Exposure, 1 sec; Gain, High; Speed, Slow; Binning, 2X.
Inglese J, Shamu CE and Guy RK, Reporting data from high throughput screening of small molecule libraries, Nature Chemical Biology, 2007, 3(8): 438-441. doi.org/10.1038/nchembio0807-438.
Take `C/C(O)=C(\C#N)C(=O)Nc1cc(Br)ccc1Br`: the Potency result is “inactive”.
To `Cc1[nH]nc2ccc(-c3cncc(OC[C@@H](N)Cc4c[nH]c5ccccc45)c3)cc12` belongs 2010 nM (active); to `O=[N+]([O-])O[C@H]1CO[C@H]2[C@@H]1OC[C@H]2O[N+](=O)[O-]`, “inactive”; to `CCNC(=O)C[C@@H]1N=C(c2ccc(Cl)cc2)c2cc(OC)ccc2-n2c(C)nnc21`, “inactive”.
Then `O=C(NCCCNc1nc(Nc2ccc(N3CCOCC3)cc2)ncc1C1CC1)C1CCC1`, with “inactive”.
As to `N#Cc1cn([C@@H]2O[C@H](CO)[C@H](O)[C@@H]2O)c2ncnc(N)c12`, the Potency entry was “inactive”.

The record behind these values is PubChem BioAssay AID1963321 (National Center for Advancing Translational Sciences (NCATS), 2024).
